# Measurements: the supplement of paper PMC6555819
# Tested on: PXR homodimer (NR concentration 270 nM)
# Experiment: PBM binding z-score (relative to random genomic background probes); higher = stronger binding; sequences stand for … in GC…GCGATTGACAGCGTAGAATGAAGG
# How it was run: (§1)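 Custom Agilent 4×180K protein-binding microarrays carried double-stranded probes, each with a 34-nt variable region. These regions held direct-repeat seeds, single-nucleotide variants, half-site ablations and random human genomic background sequences. Ligand-free nuclear receptor dimers were incubated on the arrays for 1 h, antibodies against each partner (one per run) detected binding, and scanned fluorescence was regression-normalized. Binding z-scores take the random background probes as reference.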
row,Sequence,PBM binding z-score
1,CCGACTGGGCCAAAGGTTACCATACTCAGTACGA,-0.189
2,AGTAAAAGTTCATCTAGGTAACGTAAGATATGCT,3.57
3,CCTTACGGGTCACTGACAGGTTATATCATTTGGA,0.432
4,GCGACTGGGGCATCAGCAGCTTACCATAACTTAA,-0.432
5,GCTGCTAGGTCAACTAATGGTCAGCTAAAGCTCG,-0.568
6,CCTACTGGGCCACGAAGGGTCATTGATTCAGTGA,0.0111
7,ACAGACAGGTGATGAAGGTAACTAAGGCTATCAT,0.104
8,TCTTGTAGATCAAGCAGGTTGAGAAAGCCTGAGT,-0.29
9,TCTATTAGTTGATTAGGGCGACCGAAACAGCGGA,0.338
10,CTACCAAGGTGAGCAAGGTCGTTGATTACTATTC,0.655
11,ATCGAAAGGTCGTGAGGTGGGTATACAGAAAGGC,0.721
12,CTCGAAAGGTCGCTTGAGGTGAGTATACGGATAA,0.207
13,CCTTACGGGTCAAGGCTATAGCACGGGTGGTACG,-0.208
14,AGAATGAGGTTATTAAGATTAGGGAATTGCGGTC,0.66
15,TCTCGGAGGACTCGAAAGGTCAGAGCTCGACATC,0.0023
16,ATCTCTAGGTATAGTTCAGTGAAAGATCGATAGA,1.11
17,CATACTAGGTCACGAAAGGTCAAAGTCGAATGAC,3.85
18,CCTACTGGGCCCAAGGTCATTGATTCCAATGCTC,1.78
19,GGAACGATGGCAAGTTGATAGCAGAGTTTGATGG,-0.221
20,TCTTGTAGATCATAGGTTAAGAAAGCCGAAGCCT,-0.184

row,Sequence,PBM binding z-score
1,CGTCCAAGGTCAAAGGCCAGTGAAGAGATGACGG,0.655
2,TCATATAGGTAAACAAGTGAAAGTCCGTAAGTTA,0.525
3,CCTTACGGGTCACTGACAGGTTATAACATTTGGA,0.294
4,ATATGTACGTTATCGGGTCATTCAGTTTGCGCAT,7.47
5,CCTTCTGGGCCAAGGTCATTGATCAGTCAAAGCA,1.12
6,TCTATTCGTTGAAGGGCAACCGACGAGTCCGTTT,0.546
7,CATAGTTGGTCAGGAGGTCACACACCGGATATGA,1.13
8,CGTCCAAGGTCAGCAGGTCAGTGATAGCGACGTG,0.512
9,AACTCTAGGTAACAAGTTCAGTGAAAGAGAGGAC,1.37
10,CCTACTGGGCCATTCAGAGTTCATTGATCATATG,8.94
11,CCTACTGGTCCAAAAAGGTCATTGATGCCGATAA,5.49
12,AGAATGAGGTTAACATCAGGGAAACAGAATACAT,0.184
13,CCTACTGGGCCAAAGGTCATTAATTCCAATGCTC,2.61
14,TAGCCTGGGTCAGATCGGGCCAGTATACGCTATA,-0.947
15,ACAGACAGGTGATGGAGGTAACTCAGGCTATCAT,-0.184
16,AGAATGAGGTTATTACGATCAGGGAATTGCGGTC,0.487
17,TCCTGTAGATCAATAGAGGTTAAGAAAGTGCGCT,0.378
18,ACAGACAGGTGATGAGGGTAACTCAGGCTATCAT,-0.131
19,GCTGCTAGGACAACTGATGGTCAGCTAAAGCTCG,-1.66
20,ACTAGCAGGCCAAGTTTGGGTCACTCGAACAAAG,-0.591

# Tested on: RARa:RXR (NR concentration 270 nM, RXRa partner concentration 90 nM)
# Experiment: as above
# How it was run: as §1
row,Sequence,PBM binding z-score
1,CCGACTGGGCCAAAGGTTACCATACTCAGTACGA,3.1
2,AGTAAAAGTTCATCTAGGTAACGTAAGATATGCT,3.39
3,CCTTACGGGTCACTGACAGGTTATATCATTTGGA,4.84
4,GCGACTGGGGCATCAGCAGCTTACCATAACTTAA,-0.454
5,GCTGCTAGGTCAACTAATGGTCAGCTAAAGCTCG,2.35
6,CCTACTGGGCCACGAAGGGTCATTGATTCAGTGA,3.46
7,ACAGACAGGTGATGAAGGTAACTAAGGCTATCAT,0.191
8,TCTTGTAGATCAAGCAGGTTGAGAAAGCCTGAGT,-0.172
9,TCTATTAGTTGATTAGGGCGACCGAAACAGCGGA,0.407
10,CTACCAAGGTGAGCAAGGTCGTTGATTACTATTC,1.44
11,ATCGAAAGGTCGTGAGGTGGGTATACAGAAAGGC,4.17
12,CTCGAAAGGTCGCTTGAGGTGAGTATACGGATAA,3.93
13,CCTTACGGGTCAAGGCTATAGCACGGGTGGTACG,3.68
14,AGAATGAGGTTATTAAGATTAGGGAATTGCGGTC,1.52
15,TCTCGGAGGACTCGAAAGGTCAGAGCTCGACATC,3.76
16,ATCTCTAGGTATAGTTCAGTGAAAGATCGATAGA,1.08
17,CATACTAGGTCACGAAAGGTCAAAGTCGAATGAC,7.57
18,CCTACTGGGCCCAAGGTCATTGATTCCAATGCTC,3.17
19,GGAACGATGGCAAGTTGATAGCAGAGTTTGATGG,-0.504
20,TCTTGTAGATCATAGGTTAAGAAAGCCGAAGCCT,1.37

row,Sequence,PBM binding z-score
1,CGTCCAAGGTCAAAGGCCAGTGAAGAGATGACGG,5.25
2,TCATATAGGTAAACAAGTGAAAGTCCGTAAGTTA,0.876
3,CCTTACGGGTCACTGACAGGTTATAACATTTGGA,4.67
4,ATATGTACGTTATCGGGTCATTCAGTTTGCGCAT,3.02
5,CCTTCTGGGCCAAGGTCATTGATCAGTCAAAGCA,3.11
6,TCTATTCGTTGAAGGGCAACCGACGAGTCCGTTT,0.933
7,CATAGTTGGTCAGGAGGTCACACACCGGATATGA,5.4
8,CGTCCAAGGTCAGCAGGTCAGTGATAGCGACGTG,4.49
9,AACTCTAGGTAACAAGTTCAGTGAAAGAGAGGAC,0.703
10,CCTACTGGGCCATTCAGAGTTCATTGATCATATG,1.75
11,CCTACTGGTCCAAAAAGGTCATTGATGCCGATAA,4.95
12,AGAATGAGGTTAACATCAGGGAAACAGAATACAT,2.81
13,CCTACTGGGCCAAAGGTCATTAATTCCAATGCTC,5.93
14,TAGCCTGGGTCAGATCGGGCCAGTATACGCTATA,0.69
15,ACAGACAGGTGATGGAGGTAACTCAGGCTATCAT,0.033
16,AGAATGAGGTTATTACGATCAGGGAATTGCGGTC,1.78
17,TCCTGTAGATCAATAGAGGTTAAGAAAGTGCGCT,1.59
18,ACAGACAGGTGATGAGGGTAACTCAGGCTATCAT,0.591
19,GCTGCTAGGACAACTGATGGTCAGCTAAAGCTCG,-1.08
20,ACTAGCAGGCCAAGTTTGGGTCACTCGAACAAAG,1.12
